Reference: PubChem BioAssay AID893 (National Center for Advancing Translational Sciences (NCATS), 2007)
The campaign covered roughly 75,000 compounds. About 5,700 (7.6%) were called active. Inconclusive results (about 7%) are left out. The sample holds actives, similar compounds and a random draw of the others, so the mix is not that of the screen. Unmarked numbers belong to inactive results. Calls come from the whole dose curve; as a rule, active = well fitted inhibition curve with a large enough effect; inconclusive = small, poorly fitted or top-dose-only effect; inactive = no such curve, though single readings can be large or run the other way.

Target: 3-hydroxyacyl-CoA dehydrogenase type-2 (Homo sapiens) (UniProt Q99714)
Test: qHTS Assay for Inhibitors of HSD17B4, hydroxysteroid (17-beta) dehydrogenase 4;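 note: the protocol describes HADH2 (HSD17B10) and not the HSD17B4 of the title; nearly all actives have a fitted effect of over 70% in size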
Details: recombinant HSD17B10, NADH fluorescence kinetic; series mostly up to 57.1 µM; activity change, negative = inhibition: at the top concentration
Outline: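 20 nM HADH2, pH 9.0 Tris/Tween; cpd preinc 15 min RT; start w/ 1 mM NAD+ + 90 uM b-hydroxybutyryl-CoA; kinetic fluor ex360/em450 q30s x 4 min; delta last-first.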
% is set by controls: 0 for no effect and ±100 for the full control effect; potency is the fitted concentration of half-maximal effect.

Structure (SMILES) | Potency | activity change, negative = inhibition
COc1ccc(F)cc1S(=O)(=O)Nc1ccc2c(c1)OCO2 |  | -14.2%
O=C(O)c1ccc(-n2cccc2)cc1O | 31.6 µM (active) | 
COC(=O)N1CCC2(CCCN(c3ccncc3)C2)CC1 |  | 1.52%
O=C(NC1CCN(Cc2ccccc2)CC1)c1ccccc1F |  | 12.8%
COc1ccc(CC(=O)c2ccc(O)cc2O)cc1OC |  | -8.11%
C[N+](C)(C)CCCCCNCC12CC3CC(CC(C3)C1)C2 |  | 3.87%
Cc1ccccc1C(=O)NCCN=C1NS(=O)(=O)c2ccccc21 |  | -2.36%
COc1cc(Cl)cc(C2NC(=O)NC(C)=C2C(=O)NCc2ccccc2)c1O (stereo unspecified) |  | 8.34%
CCC(C)(C(=O)NC1CCCC1)N(C(=O)CNC(C)=O)c1ccc(C)cc1 (stereo unspecified) |  | -3.05%
CC1=C2C(=O)OC(c3ccoc3)C2(C)CCC1 (stereo unspecified) |  | 0.438%
c1ccc(-c2noc(-c3cccs3)n2)nc1 |  | -5.02%
C[C@@H](C(=O)Nc1ccc2ccccc2c1)[C@@H]1C[C@@]1(C)[C@@H](NC(=O)c1cccnc1)c1ccccc1 |  | 1.96%
COCC(=O)Nc1nnc(COc2ccccc2)s1 |  | -1.86%
Cc1ccc(S(=O)(=O)C(C#N)c2nc3ccccc3nc2N2CCCC2)cc1C (stereo unspecified) | 31.6 µM (active) | 
Cc1cccn2c(=O)c3cc(C(=O)NCc4ccccn4)n(C)c3nc12 | 3.16 µM (active) | 
CN(CCOc1ccc(CC2SC(=O)NC2=O)cc1)c1ccccn1 (stereo unspecified) | 31.6 µM (active) | 
COc1ccc(S(=O)(=O)N2CCC(C(=O)N3CCOCC3)CC2)cc1OC |  | 7.24%
CC(=O)CC(C)C |  | 5.18%
COc1cc(OC)c(C(=O)NC2CCCCCC2)cc1OC |  | -14%

Structure (SMILES) | Potency | activity change, negative = inhibition
CCOC(=O)c1sc(NC(=O)CSc2ncccn2)c(C#N)c1C |  | 3.84%
COCCn1c(-c2ccc(OC)c(OC)c2)nc2ccccc21 | 25.1 µM (active) | 
CCC/C(O)=C1\C(=O)CC(C)(C)CC1=Nc1ccccc1OC |  | 1.69%
CCC1(C)CC(=O)NC1=O (stereo unspecified) |  | -1.08%
Cc1ccccc1OCCC(=O)Nc1c(C)n(C)n(-c2ccccc2)c1=O |  | 9.86%
CCn1nnc(NC(=O)c2c(OC)cccc2OC)n1 |  | 6.62%
O=C(c1ccccc1-c1ccccc1)N1CCOCC1 |  | 8.37%
Cc1cccc(NC(=O)CSC(N)=O)c1C | 31.6 µM (active) | 
CCc1ccc2oc(-c3ccc(N)cc3)nc2c1 | 25.1 µM (active) | 
Cc1ccc(-n2ncc3c(N4CCN(c5ccc(F)cc5)CC4)ncnc32)c(C)c1 |  | -2.46%
Cn1c(=O)c2c(nc(CN3CCOCC3)n2Cc2ccccc2)n(C)c1=O |  | 3.8%
O=C(OCC(COC(=O)c1ccccc1)(COC(=O)c1ccccc1)COC(=O)c1ccccc1)c1ccccc1 | inactive | 
CCOC(=O)Cc1csc(NC(=O)Nc2ccccc2)n1 |  | 5.37%
CC(Cc1ccccc1)C(=O)N(C)Cc1ccccc1 (stereo unspecified) |  | -7.16%
CC1CCCN(Cc2nc3c(c(=O)n(C)c(=O)n3C)n2CC(=O)c2ccccc2)C1 (stereo unspecified) |  | -10.4%
O=C1CCc2cc(S(=O)(=O)N3CCC(C(=O)NCc4ccccc4Cl)CC3)ccc2N1 | inactive | 
CO[C@H]1COC(=O)[C@@H](C)NC(=O)C/C=C\[C@@H](C)[C@H](OC)COC(=O)C/C=C\[C@@H]1C |  | -0.943% [at 11.4 µM]
Cc1ccc2cccc(O)c2[n+]1[O-] |  | -28.9%
O=c1c2ccccc2oc2nc3n(c(=O)c12)CCCS3 | 25.1 µM (active) | 

Structure (SMILES) | Potency | activity change, negative = inhibition
CCOC(=O)C1CCCN(C(=O)c2ccc(CS(=O)(=O)c3ccc(Br)cc3)o2)C1 (stereo unspecified) |  | -0.84%
O=C(c1csnn1)N1CCC2(CCN(Cc3nccs3)CC2)CC1 |  | -2.61%
Cc1nc2c(C(=O)NCc3ccc4c(c3)OCO4)c[nH]n2c(=O)c1Cc1ccccc1F | 31.6 µM (active) | 
CCc1cc(=O)oc2cc(C)cc(OC(C)C(=O)O)c12 (stereo unspecified) | 31.6 µM (active) | 
O=c1ccn(Cc2ccccc2Cl)cc1 |  | 0.809%
COC(=O)C1(C)C=CC2(CCCCC2)N1C(C)=O (stereo unspecified) |  | 25.3%
O=C(NCc1ccco1)c1cccn2c(=O)c3cc(Br)ccc3nc12 | 25.1 µM (active) | 
COc1ccc(C(=O)N(Cc2ccc(N(C)C)cc2)C2CCS(=O)(=O)C2)cc1 (stereo unspecified) |  | -23.7%
CC(Sc1nc2ccccc2c(=O)n1Cc1ccco1)C(=O)c1ccccc1 (stereo unspecified) |  | 7.76%
CC1=C(/C=C/C(C)=C/C=C/C(C)=C/C=C/C=C(C)/C=C/C=C(C)/C=C/C2=C(C)CCCC2(C)C)C(C)(C)CCC1 |  | 0.289%
O=C(CC1OC(=O)c2ccccc21)NC1CCCCC1 (stereo unspecified) |  | -3.03%
CCC(=O)c1ccc(OCC(O)CN2C(=O)NC(C)(C)C2=O)cc1 (stereo unspecified) |  | 6.49%
Cc1ccc2c(NC(=O)C3CC3)cccc2n1 |  | 5.59%
COc1ccc(C(=O)N2CCC3(CCCN(C(c4ccccc4)c4ccccc4)C3)CC2)cc1 |  | 1.82%
CC(=O)OCC(COC(C)=O)OC(C)=O |  | 3.21%
COc1cccc2cc(C(=O)N(C)C)c(=O)oc12 |  | -22.2%
Cc1ccc2nc(-c3ccccc3)cc(C(=O)O)c2c1 |  | -22.3%
O=C(CN1CCN(S(=O)(=O)c2ccc(F)cc2)CC1)Nc1ccccc1F |  | -0.0846%
